# Measurements taken from ChEMBL document CHEMBL1157539, “Thousands of chemical starting points for antimalarial lead identification” (Nature, 2010).
# System: Plasmodium falciparum
# Assay: GSK_TCMDC: Inhibition of Plasmodium falciparum 3D7 in whole red blood cells, using parasite LDH activity as an index of growth. Test compounds present at 2uM
# Format: functional
row,Compound,Inhibition
1,Cc1nn(C)c(C)c1CN(Cc1nc(-c2cccc(Oc3ccccc3)c2)oc1C)C1CC1,100%
2,CN1CCN(CCCN(Cc2cccc(-c3ccc(CNCCc4ccccc4)cc3)c2)C(=O)Nc2ccccc2)CC1.O=C(O)C(F)(F)F,100%
3,CN1CCN(c2ccc(-c3cc(-c4cc(F)c(F)c(F)c4)cnc3N)cc2)CC1,88%
4,O=C(NCC(CCN1CCC(c2c[nH]c3ccccc23)CC1)c1ccccc1)Nc1ccc(Cl)c(Cl)c1 (stereo unspecified),100%
5,CC(C)(C)c1ccc(CNC(=O)c2cc(CNC3CCNC3)ccc2O)cc1 (stereo unspecified),94%
6,CN(C)c1ccc(CN2CCC(NC(=O)c3ccc(-c4ccccc4F)s3)CC2)cc1.O=C(O)C(F)(F)F,86%
7,CC(C)N1CCC(N(Cc2ccc(-c3ccc(C(F)(F)F)cc3)cc2)C(=O)Cn2c(SCc3cccc(F)c3F)nc(=O)c3ccccc32)CC1.O=C(O)C(O)C(O)C(=O)O,91%
8,COc1ccc(CN(C)CCCc2ccc(NC(=O)c3cccc4c(=O)c5cccc(F)c5[nH]c34)cc2)cc1OC,100%
9,Cn1nc(-c2cccc(CN[C@@H]3CCc4ccc(O)cc43)c2)c2cnc(NC3CCCC3)nc21,100%
10,O=C(NCCc1ccccc1)N(Cc1cccc(-c2ccc(CNCc3ccc4c(c3)OCO4)cc2)c1)C1CCN(Cc2ccccc2)CC1.O=C(O)C(F)(F)F,94%
11,Cc1noc(C)c1-c1cccc(CNCc2ccc(-c3ccc(-c4nc5cc(C(F)(F)F)ccc5[nH]4)s3)cc2)c1.O=C(O)C(F)(F)F,100%
